“And” between values parts separate entries of the source, which are not always exact repeats. Equal entries are not always repeated. Values without a mark were called inactive. Records with an inconclusive call do not appear. The source made the active and inactive calls. Unless noted, the call rests on the fitted dose curve; in most records, active means well fitted curve in either direction with a large enough effect (not every such curve was filed as active); inconclusive means small, poorly fitted or top-dose-only effect, or another doubt; inactive means flat fitted curve, though single readings scatter.
Columns and labels:
[1] = biological target: Lysosomal acid glucosylceramidase (Homo sapiens) (UniProt P04062); test: Glucocerebrosidase-p2 (AID 348; in the data active means potency below about 10 µM; further: potency means the concentration at half of the fitted maximal effect); conditions: purified GBA, blue fluorogenic substrate, 40 min
Chain of Lysosomal acid glucosylceramidase (Homo sapiens) (P04062 whole entry, looked up): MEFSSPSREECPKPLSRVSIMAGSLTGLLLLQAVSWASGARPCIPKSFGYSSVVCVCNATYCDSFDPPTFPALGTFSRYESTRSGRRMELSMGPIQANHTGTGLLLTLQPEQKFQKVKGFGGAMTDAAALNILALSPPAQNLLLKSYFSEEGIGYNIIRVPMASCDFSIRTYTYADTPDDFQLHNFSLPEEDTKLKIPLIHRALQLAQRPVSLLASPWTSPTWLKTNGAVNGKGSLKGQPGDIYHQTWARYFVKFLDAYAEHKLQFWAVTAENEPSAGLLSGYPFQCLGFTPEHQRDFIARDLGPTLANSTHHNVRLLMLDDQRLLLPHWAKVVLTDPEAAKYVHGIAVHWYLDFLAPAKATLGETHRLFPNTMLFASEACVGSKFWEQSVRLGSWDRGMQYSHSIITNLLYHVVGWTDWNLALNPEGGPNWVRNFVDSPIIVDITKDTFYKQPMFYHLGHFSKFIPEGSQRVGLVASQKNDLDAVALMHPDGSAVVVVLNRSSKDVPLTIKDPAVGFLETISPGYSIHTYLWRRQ
Summary of the method: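 Normal human glucocerebrosidase (0.2 nM) with blue fluorogenic substrate (80 uM final) in citrate/phosphate pH 5.9 with 10mM sodium taurocholate, 0.01% tween-20; 40 min RT, NaOH/glycine stop; fluorescence Ex 365/Em 440; AC50 from a titration from 0.6 nM upwards.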

[2] = AP1 Signaling Pathway (AID 357); conditions: ME-180 AP-1-bla reporter, EGF-induced, beta-lactamase ratio, 5 h; at 7.69 µM (top of the series) unless noted;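 further: ME-180 reporter cells stimulated with EGF at its EC50 level; on the % scale 0 is the no-effect control and ±100 the full control effect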
Summary of the method: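 Beta-lactamase reporter under AP-1 response element, ME-180 background. Stimulus: EC50 EGF. Compound exposure 5 h, 37 °C. Detection: CCF4, 2.5 h RT, 460/530 nm. Values: AC50 from titration.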

[3] = NFAT Signaling Pathway (AID 444); conditions: Jurkat NFAT-bla M1, carbachol, beta-lactamase ratio, 5 h; at 7.69 µM (top of the series) unless noted;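 further: carbachol stimulus at about its EC50 of 1 µM final; on the % scale 0 is the no-effect control and ±100 the full control effect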
Summary of the method: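 Jurkat cells carrying an NFAT-driven β-lactamase reporter and co-transfected muscarinic M1 receptor were treated with compound plus carbachol (1 uM final, an EC50 level) for 5 h at 37 °C. CCF4 loading followed for 1 h at RT; 460/530 nm ratio gave %activity.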

[4] = Stat Signaling Pathway (AID 446); conditions: ME-180 (cervical carcinoma) SIE beta-lactamase reporter, IL-6 stimulated, 5 h; at 7.69 µM (top of the series) unless noted;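 further: ME-180 cervical cancer cells given 40 pM IL-6 alongside compound; SIE-controlled beta-lactamase reporter measured as 460/530 nm FRET emission ratio; on the % scale 0 is the no-effect control and ±100 the full control effect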
Summary of the method: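 Compound effects on IL-6-induced STAT reporter activity were measured in ME-180 cells. After overnight culture, cells were co-treated with 40 pM IL-6 for 5 hrs before beta-lactamase substrate loading at room temperature.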

[5] = biological target: Glucocorticoid receptor (Homo sapiens) (UniProt P04150); test: GR-GFP Redistribution (AID 450;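 active means compounds whose dose series gives a full or clear partial fitted curve of increased nuclear translocation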; further: potency means the concentration at half of the fitted maximal effect); conditions: U2OS GR-GFP nuclear translocation, laser cytometry, 2 h
Chain of Glucocorticoid receptor (Homo sapiens) (P04150 whole entry, looked up, the tested form may be a part): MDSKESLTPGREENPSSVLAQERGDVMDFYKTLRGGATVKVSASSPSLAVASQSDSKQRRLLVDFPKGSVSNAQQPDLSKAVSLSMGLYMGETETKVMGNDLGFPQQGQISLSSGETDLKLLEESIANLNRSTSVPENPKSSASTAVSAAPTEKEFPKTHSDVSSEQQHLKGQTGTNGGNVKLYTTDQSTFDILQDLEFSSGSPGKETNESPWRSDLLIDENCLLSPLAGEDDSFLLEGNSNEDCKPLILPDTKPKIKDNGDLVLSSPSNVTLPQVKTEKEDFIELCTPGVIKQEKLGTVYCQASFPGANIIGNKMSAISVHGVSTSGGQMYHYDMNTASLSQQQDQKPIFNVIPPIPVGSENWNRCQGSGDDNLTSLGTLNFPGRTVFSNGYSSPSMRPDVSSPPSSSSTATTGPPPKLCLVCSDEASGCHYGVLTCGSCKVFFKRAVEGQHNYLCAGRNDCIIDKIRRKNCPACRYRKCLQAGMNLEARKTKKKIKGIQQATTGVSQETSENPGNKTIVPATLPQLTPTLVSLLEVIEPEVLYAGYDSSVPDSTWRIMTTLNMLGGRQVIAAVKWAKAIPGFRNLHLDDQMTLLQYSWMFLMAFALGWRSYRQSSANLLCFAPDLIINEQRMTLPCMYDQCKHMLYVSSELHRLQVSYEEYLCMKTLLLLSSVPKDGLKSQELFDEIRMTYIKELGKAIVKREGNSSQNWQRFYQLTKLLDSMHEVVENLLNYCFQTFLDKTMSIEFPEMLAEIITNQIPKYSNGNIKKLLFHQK

[6] = biological target: Glucocorticoid receptor (Homo sapiens) (UniProt P04150); test: GR-EFC Redistribution (AID 451; calls by dose curve; further: potency means the concentration at half of the fitted maximal effect); conditions: CHO-K1 GR-EFC translocation, beta-gal luminescence, 2 h
Summary of the method: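 CHO-K1 cells stably expressing nuclear-localized β-gal enzyme acceptor and GR fused C-terminally to the enzyme donor fragment; ligand-driven nuclear translocation restores β-gal by complementation. Compounds titrated up to 46 uM final, 2 h at 37 °C; luminescence read.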

[7] = biological target: Mitogen-activated protein kinase 10 (Mus musculus) (UniProt Q61831); test: JNK3 AlphaScreen Assay (AID 530); conditions: JNK3 lysate, c-Jun phosphorylation; series mostly up to 11.4 µM;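 further: kinase came from lysate of stimulated human HepG2 cells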; further: potency means the concentration at half of the fitted maximal effect;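 on activity change, negative = inhibition: signal reports phosphorylation of biotinylated GST-cJun 1-79 at Ser73 with 10 µM ATP; on the % scale 0 is the no-effect control and ±100 the full control effect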
Summary of the method: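 Phosphorylation of biotinylated GST-cJun(1-79) at Ser73 is measured by AlphaScreen proximity luminescence. Enzyme is JNK3 in HepG2 lysates activated with interleukin-1beta and tumor necrosis factor alpha; ATP is 10 uM final.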

[8] = biological target: 3',5'-cyclic-AMP phosphodiesterase 4B (Homo sapiens) (UniProt Q07343); test: qHTS Assay for Inhibitors of PDE-IV (AID 607; active means well fitted activation curve with a large enough effect in the main read-out, with a control signal flat, not every such curve was filed as active; further: % of control where 0% means no effect); conditions: HEK293 ACTOne CNG channel cells, membrane potential fluorescence; series mostly up to 22.9 µM
Chain of 3',5'-cyclic-AMP phosphodiesterase 4B (Homo sapiens) (Q07343 whole entry, looked up): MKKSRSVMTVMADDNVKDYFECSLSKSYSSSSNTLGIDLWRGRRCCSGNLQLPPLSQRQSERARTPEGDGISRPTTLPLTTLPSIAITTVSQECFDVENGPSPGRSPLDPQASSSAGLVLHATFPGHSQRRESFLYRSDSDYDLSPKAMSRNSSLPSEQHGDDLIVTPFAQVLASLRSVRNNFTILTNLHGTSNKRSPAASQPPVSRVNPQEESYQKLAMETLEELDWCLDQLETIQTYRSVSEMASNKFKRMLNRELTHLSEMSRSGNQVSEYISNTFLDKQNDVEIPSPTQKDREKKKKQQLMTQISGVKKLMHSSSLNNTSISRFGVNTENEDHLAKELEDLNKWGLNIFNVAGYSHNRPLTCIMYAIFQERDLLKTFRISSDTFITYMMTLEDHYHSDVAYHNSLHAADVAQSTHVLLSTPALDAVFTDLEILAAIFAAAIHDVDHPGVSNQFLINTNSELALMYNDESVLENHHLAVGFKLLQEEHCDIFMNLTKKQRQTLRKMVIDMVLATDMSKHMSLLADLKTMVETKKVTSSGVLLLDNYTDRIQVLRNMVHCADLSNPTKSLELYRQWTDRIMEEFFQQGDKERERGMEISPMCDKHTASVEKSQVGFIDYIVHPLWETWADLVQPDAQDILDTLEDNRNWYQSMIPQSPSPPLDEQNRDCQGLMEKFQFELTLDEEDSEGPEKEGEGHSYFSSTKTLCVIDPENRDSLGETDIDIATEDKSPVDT
Summary of the method: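 ACTOne HEK293 cells carry a modified cAMP-gated CNG channel and express endogenous PDE4; plated 1000 cells/well, compounds up to 22.9 uM final. Membrane-potential dye fluorescence (ex 535/em 590) was read; parental cells received 10 uM forskolin + 100 uM RO 20-1724.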

Row | Structure (SMILES) | Potency [1] [µM] | activity change, negative = inhibition [2] | activity change, negative = inhibition [3] | activity, negative = inhibition [4] | Potency [5] [µM] | Potency [6] [µM] | Potency [7] | Potency [8]
1 | O=C(Nc1ccc(-c2cn3ccccc3n2)cc1)c1cc(Br)ccc1O | > 11.4 | -0.171% | 1.22% | -0.935% | > 46 | > 9.22 | inactive | inactive
2 | CCN(CC(=O)O)C(=O)c1cccnc1 | > 11.4 | -4.46% | 5.05% | -6.57% | > 46 | > 9.22 | inactive | inactive
3 | O=C(O)c1cccc(S(=O)(=O)NCCO)c1 | > 11.4 | 5.38% | 3.24% | -2.13% | > 46 | > 9.22 | inactive | inactive
4 | C[N+](C)(C)c1ncnc2c1ncn2[C@@H]1C[C@H](O)[C@@H](CO)O1 | > 11.4 | 2.41% | 9.78% | 3.06% | > 46 | > 9.22 | inactive | inactive
5 | OC1(C(O)(c2ccc(-c3ccccc3)cc2)c2ccc(-c3ccccc3)cc2)CCCCC1 | > 11.4 | 7.3% | 2.32% | 1.1% | > 46 | > 9.22 | inactive | inactive
6 | O=C1C(=O)c2ccccc2C(O)=C1Cc1ccccc1 | > 11.4 | -5.11% | 4.13% | -11.8% | > 46 | > 9.22 | inactive | inactive
7 | O=C(Nc1c[nH]c(=O)[nH]c1=O)Oc1ccccc1 | > 11.4 | 1.22% | 2.28% | -1.82% | > 46 | > 9.22 | inactive | inactive
8 | C[C@@H](CCC[C@@H]1SC[C@H]2NC(=O)N[C@H]12)C(=O)O | > 11.4 | -0.543% | -21.7% | -4.44% | > 46 | > 9.22 | 0.0316 µM (active) | inactive
9 | NC(=O)/N=C(\N)NC(=O)c1ccccc1 | > 11.4 | -2.56% | 8.99% | 2.37% | > 46 | > 9.22 | inactive | inactive
10 | CC1(C)CC(=O)C(C(c2cccc(O)c2O)C2C(=O)CC(C)(C)CC2=O)C(=O)C1 | > 11.4 | -0.68% | 2.55% | 1.05% | > 46 | > 9.22 | inactive | inactive
11 | N=C(N)SCCc1ccccn1 | > 11.4 | -8.38% and 0.949% | 3.85% and 12.3% | -5.15% and -3.19% | > 46 | > 9.22 | inactive | inactive
12 | O=C(O)CSCc1cccc2ccccc12 | > 11.4 | -0.864% | 16.3% | 2.65% | > 46 | > 9.22 | inactive | inactive
13 | CC(C)(C)n1nc(C2CC2)cc1NC(=O)Nc1ccc(Cl)cc1 | > 11.4 | -5.76% | 8.66% | -5.8% | > 46 | > 9.22 | inactive | inactive
14 | Cc1c(-c2nc(N)nc(C3CC3)c2C)nc(N)nc1C1CC1 | > 11.4 | 2.87% | 4.67% | 5.17% | > 46 | > 9.22 | inactive | inactive
15 | NCCOC[C@H](N)C(=O)O | > 11.4 | 3.26% | 11.6% | -1.46% | > 46 | > 9.22 | inactive | inactive
16 | NNS(=O)(=O)c1cc(C(=O)O)cc(C(=O)O)c1 | > 11.4 | 4.57% | 14.9% | 3.48% | > 46 | > 9.22 | inactive | inactive
17 | c1cncc(CSc2ncnc3nc[nH]c23)c1 | > 11.4 | -2.25% | 19.6% | 8.79% | > 46 | > 9.22 | inactive | inactive

— PubChem BioAssay (NCATS)
